Pf growth 48h: Primary qHTS for delayed death inhibitors of the malarial parasite plastid, 48 hour incubation; P. falciparum luciferase growth in erythrocytes, 48 h; Potency, µM (top dose mostly 28.7 µM), for the others: at the top dose activity change, negative = inhibition, actives largely listed as inhibitors; hit rate 5.9% among 310,000; AID 504832, 2011; note: potency is the fitted concentration of half-maximal effect
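Parasite viability was followed by luminescence of a genomically integrated firefly luciferase. Cultures held 0.1% parasitemia at 2% hematocrit (final), incubated under 5% CO2 at 37 C.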
HCMV antiviral: qHTS Assay for inhibitors of the human cytomegalovirus (HCMV) | hit rate 4.5% among 410,000 | activity change, negative = inhibition, % at 57.5 µM | HFF cells, HCMV-luciferase reporter, 72 h; hits give low values; in the data active = activity change below about -60%; inconclusive = no clear call, values can overlap the other calls; inactive = above about -39%
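Human foreskin fibroblasts infected with luciferase-reporter HCMV at MOI 1 PFU/cell, compounds at two doses. Luciferase measured 72 h post infection; normalized to buffer-only basal and Salinomycin (10uM) controls.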
HCV inh: qHTS Assay for Inhibitors of Hepatitis C Virus (HCV); Huh7.5.1 HCVcc-Cre infection, luciferase reporter, 44 h; Potency, µM (titrated, usually from 41.8 µM), for inactives: top-dose activity change, negative = inhibition, hits mostly inhibitors; hit rate 3.4% among 340,000; note: potency is the fitted concentration of half-maximal effect
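Luciferase read-out (15 sec integration) after a 15 min room-temperature substrate step quantifies HCVcc-Cre infection. Cells, 1,000 per well, had compound added 4 h post-plating, then virus at ~0.5 moi, and were cultured 44 h.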
Pf growth 96h: Primary qHTS for delayed death inhibitors of the malarial parasite plastid, 96 hour incubation; P. falciparum luciferase reporter growth, 96 h; hit rate 6.9% among 320,000; Potency, µM (series often up to 28.7 µM), for inactives: at the highest dose activity change, negative = inhibition, actives largely listed as inhibitors; AID 504834, 2011; note: potency is the fitted concentration of half-maximal effect
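Parasite growth measured via integrated firefly luciferase reporter in P. falciparum. Infected erythrocytes at 2% hematocrit, 0.05% parasitemia final were treated 96 hours at 37 C under 5% CO2, and luminescence was read.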
* = called active by the depositor. Only some compounds are listed: those with a hit (about 13% of all), similar ones and a draw of the others. Unless noted, calls come from the whole dose curve; as a rule, active = well fitted inhibition curve with a large enough effect; inconclusive = small, poorly fitted or top-dose-only effect, or another doubt; inactive = no such curve, though single readings can be large or run the other way. % is set by controls: 0 for no effect and ±100 for the full control effect.

`O=C(Nc1ccccc1N1CCOCC1)c1cccc2c(Br)cccc12` gave HCMV antiviral inconclusive, HCV inh 5.62µM* and Pf growth 96h -21.1%.
For O=C(c1ccco1)N1CCN(Cc2nc3ccccc3c(=O)n2-c2ccc(F)cc2)CC1 the results were HCMV antiviral -21.9, HCV inh 1.7% and Pf growth 96h 9.28µM*.
`CC(C)c1ccc(NC(=O)C2CCCN2S(=O)(=O)c2ccc3nc(-c4ccccc4)[nH]c3c2)cc1` (centres undefined) gave HCMV antiviral -19.7.
Screening Cc1cccc(C(=O)O/N=C(\N)c2ccc(Br)cc2)c1 returned HCMV antiviral 84.6, HCV inh -11.6% and Pf growth 96h inconclusive.
`CCCCNc1ncnc2c1cnn2Cc1ccc(Cl)cc1` gave Pf growth 48h -27.2%, HCMV antiviral -20.8, HCV inh inconclusive and Pf growth 96h inconclusive.
Screening COc1ccc(OC)c(NC(=O)c2cc3cc(C)ccc3n2C)c1 returned HCMV antiviral 7.8.
O=[N+]([O-])c1ccc(O)c(/C=N/n2c(CO)nc3ccccc32)c1 was read as Pf growth 48h inconclusive, HCMV antiviral -13.1, HCV inh -2.7% and Pf growth 96h 13.1µM*.
For CC(C)c1cccc(O)c(=O)c1 the results were Pf growth 48h 2.94µM*, HCMV antiviral 0.0, HCV inh -5.8% and Pf growth 96h 3.29µM*.
COc1cccc(C(=O)Nc2ccccc2OCc2cc(=O)n3cc(C)ccc3n2)c1 was read as HCMV antiviral 2.2.
Cc1[nH]c2ccccc2c1C(=O)CSc1ccccc1 was read as Pf growth 48h inconclusive, HCMV antiviral -8.7, HCV inh -21.6% and Pf growth 96h 34.6%.
`C#CCn1cc2c(c1-c1ccccc1)c(=O)n(C)c(=O)n2C` gave HCMV antiviral -15.8.
Screening Oc1ccc(-c2csc(Nc3ncccn3)n2)cc1O returned Pf growth 48h 9.3%, HCMV antiviral 110.9, HCV inh 11.2µM* and Pf growth 96h 349.6%.
CCC(=O)Nc1c(S(=O)(=O)c2ccccc2)c2nc3ccccc3nc2n1C(C)c1ccccc1 (centres undefined) was read as Pf growth 48h 11.7µM*, HCV inh inconclusive and Pf growth 96h 11.7µM*.
For Cc1cc(F)ccc1NC(=O)c1csc2c1CCC(C)C2 (centres undefined) the results were HCMV antiviral 32.9.
`Cc1ccc(C(=O)CSc2nc(-c3ccccc3)ccc2C#N)cc1` gave Pf growth 48h 32.4%, HCMV antiviral -24.9, HCV inh -12.2% and Pf growth 96h 29.7%.
`CC(C)(C)[C@]1(O)CCN2C[C@H]3c4ccccc4CCc4cccc(c43)[C@@H]2C1` gave Pf growth 48h 8.28µM*, HCMV antiviral -30.9, HCV inh -4.4% and Pf growth 96h 3.7µM*.
For CC1CCN(CC2CCN(C(=O)Nc3ccc(Br)cc3F)CC2)CC1 the results were HCMV antiviral -22.7.
Screening COc1cc(C=CC(=O)c2cc(OC)c(OC)c(OC)c2)cc(OC)c1OC returned HCMV antiviral -97.2* and HCV inh inconclusive.
CSCC[C@H](NC(=O)[C@@H]1Cc2ccccc2CN1)C(=O)Nc1ccc2c(c1)OCO2 was read as Pf growth 48h 9.28µM*, HCMV antiviral -30.5, HCV inh -5.8% and Pf growth 96h inconclusive.
Cc1ccc(-n2nc(C)c3c(C)cc(=O)n(CC(=O)NC(C)C)c32)cc1 was read as HCMV antiviral 19.7.
`CCOC(=O)c1cnc(SCC(=O)Nc2cc(OC)cc(OC)c2)nc1N` gave Pf growth 48h 1.8%, HCMV antiviral -60.2* and HCV inh inconclusive.
For CCN(CC)C(=O)c1[nH]cnc1C(=O)N[C@@H](CCCCNC(=O)OC(C)(C)C)C(=O)OC(C)(C)C the results were Pf growth 48h inconclusive, HCMV antiviral -14.9, HCV inh -3.2% and Pf growth 96h inconclusive.
`CCn1c(SCC(=O)N2CCN(c3ccccc3)CC2)nnc1-c1c[nH]c2ccccc12` gave Pf growth 48h inconclusive, HCMV antiviral -75.3*, HCV inh 8.91µM* and Pf growth 96h inconclusive.
Screening CN(C(=O)c1ccc(NC(=O)Cc2cccc(NC(=O)C3CCN(C(=O)CCc4ccccc4)CC3)c2)cc1)C1CC1 returned HCMV antiviral 8.6.
`O=C(N/N=C/c1cc(Br)ccc1OC(=O)c1ccc(Br)cc1)c1ccncc1` gave Pf growth 48h 1.65µM*, HCMV antiviral -16.4, HCV inh 3.16µM* and Pf growth 96h 15.5%.
Screening CCOc1ccc2nc(NC(=O)C3CCCN(S(=O)(=O)c4cccs4)C3)sc2c1 (centres undefined) returned Pf growth 48h 14.7µM*, HCMV antiviral -24.1, HCV inh 14.1µM* and Pf growth 96h -13.5%.
For O=C(NC1CC(=O)N(c2ccc(Cl)cc2)C1)c1cccs1 (centres undefined) the results were HCMV antiviral 5.8.
Screening O=C(N/N=C/c1cnc(N2CCCCC2)s1)c1ccc(C(F)(F)F)cc1 returned Pf growth 48h 3.29µM*, HCMV antiviral 14.2, HCV inh 11.2µM* and Pf growth 96h inconclusive.
For COc1ccc(CCNCc2ccc(F)cc2)cc1OC the results were Pf growth 48h 9.0%, HCMV antiviral 4.8 and HCV inh 8.2%.
For Cc1c(NC(=O)c2ccc(S(=O)(=O)N(C)C)cc2)cccc1-n1cnnn1 the results were Pf growth 48h -29.7%, HCMV antiviral 0.0, HCV inh -21.4% and Pf growth 96h -12.7%.
`C/C(=N\NC(=O)CCc1ccccc1)C1C(=O)c2ccccc2C1=O` gave Pf growth 48h 4.2%, HCMV antiviral -87.2*, HCV inh 0.8% and Pf growth 96h 4.4%.
For O=S(=O)(c1ccc(F)cc1)N1CCN(C(=S)NC2CC2)CC1 the results were Pf growth 48h 2.62µM*, HCMV antiviral 30.4, HCV inh 1.8% and Pf growth 96h inconclusive.
CC(NC(=O)CCCc1nnc2n(C)c(=O)c3sccc3n12)c1ccccc1 (centres undefined) was read as Pf growth 48h 15.3%, HCMV antiviral 16.7, HCV inh 13.1% and Pf growth 96h 13.1µM*.

Screens from PubChem BioAssay.
